# Reference: ChEMBL document CHEMBL4513216, “Probing the Open Global Health Chemical Diversity Library for Multistage-Active Starting Points for Next-Generation Antimalarials” (ACS Infect Dis, 2020)
# Out of some 69,000 compounds screened, about 8,600 (12%) showed an effect of 50% or more. This excerpt belongs to a sample that is enriched for strong results.
# System: Plasmodium berghei
# Assay: Screen against P. berghei liver stage (PbLuc), transformed with Luciferase, at 10uM
# Type: functional, HepG2
# Conditions: tested at 10 uM
row,Structure (SMILES),INHIBITION [%]
1,CN1CC2(CCN(C(=O)c3ccc4c(=O)n(C)cnc4c3)C2)OC1=O (centres undefined),88.2
2,Cc1cccc(CN2CCc3c(nc(N4CCCCC4C)[nH]c3=O)C2)n1 (centres undefined),18.2
3,Cc1ncsc1C(=O)NC1CCN(Cc2cccc3c2OCCO3)CC1,33.8
4,CC(C)N(C)C(=O)c1ccc(Cl)c(NC(=O)CCN2C(=O)CCC2=O)c1,35.2
5,CCc1ccccc1Nc1noc2c1CN(C(=O)C1CCCO1)CC2 (centres undefined),-9.32
6,COc1cc(N2C[C@H](OCc3cccnc3)[C@H]3OCCC[C@H]32)ncn1,10.6
7,CNC(=O)COC1COC2(CCN(c3ccc(C#N)cc3)CC2)C1 (centres undefined),64.9
8,Cc1noc(C2CN(S(C)(=O)=O)Cc3ccnn3C2)n1 (centres undefined),50.7
9,CCc1nc(NS(=O)(=O)c2cc(C)ccc2F)no1,-7.9
10,CSCCC(C)NC(=O)N1CCSC(C)(C)C1 (centres undefined),14.9
11,COc1cccc(CNC(C)c2ccc(-n3ccnc3)cc2)c1OC (centres undefined),35
12,CC(NC(=O)NC1CCN(Cc2ccccn2)CC1)c1ccco1 (centres undefined),36.8
13,Cc1cccc(-c2noc(CN3CCC(c4ccn[nH]4)CC3)n2)c1,-39.6
14,CC(C)c1nc(CN(C)Cc2ncccc2C(=O)O)cs1,15.7
15,COCCOCC(=O)Nc1cc(C)ccc1F,-18.9
16,CN1CCN(C2CCCC2)C(CCO)C1 (centres undefined),7.24
17,Cc1ccc(-c2nc(CN3CCn4c(nnc4C4CC4)C3)co2)c(C)c1,54.4
18,O=S(=O)(c1cccs1)N1CC[C@@H](O)[C@@H]1Cc1ccncc1,71.9
19,O=C(NS(=O)(=O)c1ccccc1)c1ccccc1F,14.8
20,Cc1nc(C2CCCN2Cc2cc(=O)n(C)c(=O)n2C)no1 (centres undefined),15.3
21,COCCN1C[C@H](NC(=O)CCC(F)(F)F)[C@@H](C(C)C)C1,30.9
22,CNCC[C@H]1CC(C)(C)Oc2ccc(OC)cc21,42.6
23,CCN(CC)C(=O)CN1CCC(c2nc(C)c3c(n2)N(C)CCC3)CC1,8.12
24,Cc1nc(C(C)(C)C)sc1C(=O)NCCNc1ncccn1,10
25,O=C(Cc1ccc2c(c1)CCC2)NCCNc1cnccn1,8.64
26,CN(Cc1ccc(C#N)cc1)C(=O)c1ccnc(OC2CCC2)c1,51.4
27,Cc1nccc(C2CCCCN2Cc2cccc(F)c2)n1 (centres undefined),43.6
28,CCc1nccn1CC(=O)Nc1cccc(C(=O)N(C)C)c1,0.0996
29,CN(C)C(=O)Cc1nc(CN2CCn3c(nnc3C3CC3)C2)cs1,8.81
